Experimental data from the supplement of paper PMC6555819.

What was measured:
Test in all cases: PBM binding z-score (relative to random genomic background probes); higher = stronger binding; sequences stand for … in GC…GCGATTGACAGCGTAGAATGAAGG
[1] = system: RARb homodimer (NR concentration 270 nM)
How it was run: (§1)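 Ligand-free nuclear receptor dimers were applied to custom Agilent 4×180K protein-binding microarrays whose double-stranded probes carried direct-repeat seeds, single-nucleotide variants, half-site ablations and random human genomic background sequences in 34-nt variable regions. Incubation lasted 1 h. Binding z-scores were computed against the random background probes from regression-normalized fluorescence.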

[2] = system: RARg:RXRa (NR concentration 270 nM, RXRa partner concentration 90 nM)
How it was run: as §1

[3] = system: RARg homodimer (NR concentration 270 nM)
How it was run: as §1

[4] = system: RXRa DBDmut IVT, anti-RXR (DBD mutation: RXRa K156A/R161A, NR concentration 90 nM)
How it was run: as §1

[5] = system: RXRa homodimer (NR concentration 180 nM)
How it was run: as §1

[6] = system: THRa:RXRa (NR concentration 90 nM, RXRa partner concentration 90 nM)
How it was run: as §1

[7] = system: THRa homodimer (NR concentration 90 nM)
How it was run: as §1

[8] = system: VDR homodimer (NR concentration 270 nM)
How it was run: as §1

Row | Sequence | PBM binding z-score [1] | PBM binding z-score [2] | PBM binding z-score [3] | PBM binding z-score [4] | PBM binding z-score [5] | PBM binding z-score [6] | PBM binding z-score [7] | PBM binding z-score [8]
1 | CCTACTGGGCCAGTCAGAGGTCATTGATCATATG | 3.65 | 3.94 | 2.79 | 0.705 | 3.71 | 2.94 | 1.03 | 3.27
2 | AGTCAAAGTTCAGGACGAGGTATCGTAAAGCACG | 2.81 | 4.03 | 4.67 | 2.93 | 2.81 | 2.54 | 0.691 | 2.06
3 | CCTGATAGGTCAATGGTCAGCTAAAGCAGCTCGC | 3.38 | 4.62 | 4.89 | 1.32 | 3.76 | 1.72 | -0.0298 | 0.339
4 | GCGCCTGGGGCAAAGCAGGTTACCATAAGGTTGG | 0.951 | 0.319 | 0.493 | -0.424 | 0.237 | 2.96 | -0.193 | -0.387
5 | ATAACAAGGTGATCGTGAGGTCGTTGATACTAAC | 1.58 | 2.43 | 1.23 | 0.955 | 1.76 | 3.48 | 2.31 | 2.78
6 | GATACAGGGTCAGCTAGAGGCCAGATTATGGAAA | 3.59 | 6.4 | 4.49 | 1.25 | 4.05 | 3.2 | 0.619 | 0.715
7 | TCTTGTAGATCAACCAGGTTAAGAAAGCCTGAGT | 0.615 | 0.0614 | -0.146 | 0.718 | 0.38 | 0.777 | 0.123 | 0.207
8 | ACTAGCAGGCCAAGTTTGTGTCACTCAAACAAAG | 0.267 | 0.00878 | 0.0859 | -0.193 | -0.545 | -0.0341 | -0.316 | 0.051
9 | TAGCCTAGGTCATGCGGGCTAGTATAGTGTCGGC | 2.99 | 3.77 | 3.75 | 0.197 | 2.92 | 3.15 | 0.88 | 0.2
10 | CATACAGGGTCAGCTAGGCAAGAGTAGGGACGGC | 2.9 | 4.17 | 4.1 | 1.22 | 4.03 | 2.94 | 1 | 0.693
11 | TCTTGTAGATCAACAGGTTAAGAAAGCTGGCCAA | 0.358 | 0.2 | -0.172 | 0.696 | 0.726 | 0.203 | -0.285 | -0.285
12 | TCTAGTTGGTCACGGCGGTCACACACGACGGGTA | 2.92 | 2.1 | 2.76 | 0.889 | 1.34 | 0.79 | 0.372 | 0.652
13 | GATACTGGGTCAAGGCCAGAGTACGCGTATTGAT | 2.91 | 3.4 | 3.58 | -0.138 | 2.62 | 2.09 | 0.289 | 0.679
14 | GCTATTAGTTGAAAGAGCAACCGAATGATTCTCG | -0.533 | -0.181 | 0.242 | 0.464 | 0.226 | -0.376 | -0.896 | -0.22
15 | AGAGTGAGGTTATACGTAGATCAGGGAAGAAAGT | 1.53 | 1.82 | 1.28 | 1.38 | 2.03 | 2.21 | 1.15 | 1.41
16 | TCTTGTAGATCAAGCAGGTCAAGAAAGCCTGAGT | 2.28 | 1.43 | 1.35 | 0.714 | 1.66 | 2.01 | 0.223 | 0.53
17 | ACTTACGGGTCAACGAGGTTATCGCACGCGTATA | 3.52 | 5.86 | 5.38 | 3 | 6.75 | 4.19 | 1.23 | 4.34
18 | TAGCCCAGGTCATGGGCCAGTATACCACGCGAAC | 2.61 | 4.42 | 4.43 | 0.576 | 4.06 | 3.69 | 2.3 | 1.08
19 | CCGACTGGGGCAAGGTTACCATTACGCACAGCCA | 1.42 | 0.911 | 1.17 | -0.427 | 1.03 | 1.09 | 0.435 | 0.338
20 | GGAACGAGGGAAAGTTGATAGCAGAGTTTGATGG | -0.315 | -0.266 | 0.0692 | 0.0118 | -0.106 | -0.351 | -0.268 | -0.209
21 | CGTCCAAGGTCAGCAGGTCAGTTAAAGCGACGTG | 5.1 | 6.48 | 7.2 | 2.34 | 5.18 | 4.27 | 2.96 | 1.71
22 | GCATATAGGTAATACAAGGTGAAAGACCGATTGT | 0.665 | 0.88 | 0.835 | 0.075 | 0.929 | 4.12 | 0.583 | -0.0342
23 | AAATGTAGGTTACATCCGGGTCATTCAGGCTATG | 2.82 | 3.7 | 2 | 1.3 | 3.08 | 3.67 | 2.22 | 3.16
24 | CCTACTGGGCCATCAGGTCTTTGATATCAACGTT | 0.24 | -0.0925 | -0.00289 | -0.126 | -0.274 | 0.487 | 0.437 | -0.123
25 | TCTGCTAGGTCAACGATGGTCAACTAATCTGCTA | 3.58 | 4.12 | 5.25 | 1.32 | 2.75 | 3.24 | 1.05 | 0.125
26 | AGAACGGGGGCACGCTGAGTTGATAGCAGAGTAG | 1.94 | 3.62 | 3.2 | 2.78 | 2.94 | 2.9 | 0.833 | 3.45

Row | Sequence | PBM binding z-score [1] | PBM binding z-score [2] | PBM binding z-score [3] | PBM binding z-score [4] | PBM binding z-score [5] | PBM binding z-score [6] | PBM binding z-score [7] | PBM binding z-score [8]
27 | CCGAGTAGGTTATGGGGAATTCAGGCAACGGTGA | 0.783 | 0.446 | 0.494 | 0.287 | 0.487 | 0.724 | 0.701 | 0.246
28 | TCATATAGGTAAATGCTAGGTGCAAGTCCGATCT | -0.219 | 0.325 | 0.13 | 1.51 | 0.838 | 0.121 | 0.135 | 0.597
29 | AGAATGAGGTTATACGTAGATCCGGGAAGAAAGT | 0.443 | 1.39 | 0.944 | 1.78 | 1.82 | 1.94 | 0.512 | 0.912
30 | ACTAGCAGGCCAAGGGTCACTCGAGATTAGTCCG | 3.75 | 3.93 | 4.02 | 0.801 | 4.28 | 2.45 | 0.0934 | 1.06
31 | CAAACTAGGTCAAAGGTCACAGTCGAGCCAACCA | 5.31 | 8.75 | 7.36 | 2.94 | 9.91 | 5.02 | 2.38 | 2.73
32 | ATCTCTAGGTAACAAGTTCAGCGAAAGAGAGGAC | 2.17 | 2.04 | 1.72 | 0.87 | 1.27 | 1.74 | 0.96 | 3
33 | CATACAGGGTCAGCCAGGCCAGAGTAGGGACGGC | 3.14 | 4.58 | 4.31 | 1.4 | 4.58 | 3.36 | 1.19 | 1.78
34 | CTCGAAAGGTCGGTTGAGGTGAGTTTACGGATAA | 2.53 | 2.78 | 2.96 | 1.27 | 2.12 | 4.97 | 1.31 | 2.25
35 | AGAACGAGGGCAATGAGTTGCTAGCACGGGTGGC | 0.949 | 0.847 | 1.24 | 1.67 | 0.545 | 0.677 | -0.316 | 1.49
36 | CCTATTAGTTGACCATATGGGCAACCGAAGCTCG | 0.53 | 0.405 | 0.481 | 0.486 | 0.208 | 0.00602 | 0.303 | 0.527
37 | AGTCAAAGTTTACTAGGTAACGTAAGATTCAGCT | 0.795 | 0.885 | 1.46 | 1.44 | 0.16 | 0.591 | -0.0944 | 0.294
38 | TCTTGTAGATCAATAGAGGTTACGAAAGTGCGCT | 1.7 | 1.05 | 0.657 | 0.65 | 1.54 | 2.75 | 0.12 | 0.507
39 | GCAGACAGGTGAAACGCAGGTAACCCAGGGTGGC | 0.0682 | 1.01 | 0.468 | -1.51 | 0.96 | 1.52 | -0.636 | -1.22
40 | AATACAGGGTCATCGTAGGCCCGAGTACGCACAG | 3.43 | 5.52 | 5.24 | 3.34 | 6.9 | 3.72 | 1.41 | 3.29
41 | CCGACTGGGGCGAAGGTTACCATACTCAGTACGA | 0.751 | 0.697 | 0.405 | -0.021 | 1.12 | 0.439 | -0.242 | -0.459
42 | TCATATAGGTAAATGCTAGGTGAAAGTACGATCT | 0.7 | 0.683 | 0.548 | 1.67 | 1.26 | 1.6 | 0.701 | 0.431
43 | ATATGTAGGTTAGCTGGGGTCAGTCAGACTAGGC | 3.61 | 3.36 | 2.88 | 0.894 | 3.64 | 5.02 | 2.36 | 2.29
44 | CCTAATTGGTCAAGGTCACACACGCTATAGGTAC | 4.67 | 4.73 | 4.86 | 2.36 | 4.64 | 4.34 | 4.13 | 3.38
45 | CCTAGCAGGCCAGGGCCACTCAAGCATTTCGCTT | -0.124 | -0.441 | -0.124 | -0.762 | -0.718 | -0.482 | -0.794 | -0.946
46 | CGAACGAAGGCATGAGTTGATAGCAAATGCCGAT | -0.914 | -0.373 | -0.278 | -0.249 | -0.113 | -0.643 | -0.827 | -0.193
47 | GCTGCTAGGTCAACTGATGGTCTGCTAAAGCTCG | 3.12 | 4.34 | 4.87 | 1.78 | 2.91 | 2.83 | 1.02 | -0.264
48 | TCATATAGGTAAACAGGAGAAAGTCCGTAAGTTA | -0.0173 | 0.0941 | 0.0897 | 1.4 | 0.771 | 0.0424 | -0.0606 | 0.309
49 | TCAGACAGGTTAAGGTAACTCAGGTACGCAGTCG | 1.33 | 1.22 | 1.08 | 1.43 | 1.57 | 3.11 | 2.5 | 0.557
50 | GGTCGGAGGACAAGGTCAGAGCTTTGTCCGTAGA | 3.33 | 3.31 | 4.24 | 0.467 | 2.46 | 3.12 | 1.85 | 0.993
51 | CTCGAAAGGTCGTGCTCAGGTGAGAATACCAAAC | 2.73 | 5.24 | 4.09 | 2.05 | 4.93 | 4.12 | 1.14 | 0.913
52 | AATACAGGGTCACTAGGGCAGAGTAGGTACGAAT | 3.68 | 5.3 | 5.01 | 2.74 | 5.8 | 3.45 | 1.6 | 2.98
